Results: PubChem BioAssay
Results with a measured potency or affinity are listed apart. Records with an inconclusive call do not appear. Unmarked numbers belong to inactive results. The rule behind the calls is not given here.

assay: general cell-killing toxicity readout – plate reader, dry powder samples, cytotoxicity control for PAX8 inhibitor project, dose response (AID 743021); conditions: cell line, non-specific cytotoxicity counter-screen; series mostly up to 35 µM; activity change, negative = cytotoxicity: at the top concentration

Row | SMILES | activity change, negative = cytotoxicity
1 | COc1cccc(-c2ccc(C3[C@@H]4CN(C(=O)C5CC5)C[C@H]3N4)cc2)c1 (stereo not given in full) | -6.51%
2 | NS(=O)(=O)c1ccc(CCN2C(=O)/C(=C\c3ccc(Cl)cc3)SC2=S)cc1 | 31.1%
3 | C[C@@H]1CN([C@H](C)CO)C(=O)c2cc(NS(=O)(=O)c3ccccc3)ccc2O[C@@H](C)CCCCO[C@H]1CN(C)Cc1ccc(C(F)(F)F)cc1 | -6.64%
4 | O=C(C1CC1)N1C[C@@H]2N[C@H](C1)C2c1ccc(-c2cccc(F)c2)cc1 (stereo not given in full) | -29.6%
5 | Oc1c(Cl)cc(Cl)c(Cl)c1Cc1c(O)c(Cl)cc(Cl)c1Cl | -20.8%
6 | Cn1cnc(S(=O)(=O)N2C[C@@H]3N[C@H](C2)C3c2ccc(-c3ccccc3F)cc2)c1 (stereo not given in full) | -9.69%
7 | COc1ccc(S(=O)(=O)N(C)C[C@@H]2Oc3ccc(NC(=O)Nc4ccc(C(F)(F)F)cc4)cc3CC(=O)N([C@H](C)CO)C[C@@H]2C)cc1 | -10.4% [at 30 µM]
8 | Cc1ccc(S(=O)(=O)Nc2ccc3c(c2)C(=O)N([C@H](C)CO)C[C@@H](C)[C@@H](CN(C)Cc2ccc(C(F)(F)F)cc2)OCCCC[C@H](C)O3)cc1 | 7.16%
9 | C[C@H](CO)N1C[C@H](C)[C@H](CN(C)Cc2ccc(C(=O)Nc3ccccc3N)cc2)Oc2ccc(N(C)C)cc2C1=O | -31.7%
10 | N#C[C@@H]1[C@@H](c2ccc(C#Cc3ccccc3F)cc2)[C@H](CO)N1C(=O)C1CCCCC1 | -10%
11 | Cn1nnnc1Sc1ncnc2scc(-c3cccc(Br)c3)c12 | 27.9%
12 | CCCCCCCCn1c2c(c(=N)c3c1CCC3)CCCC2 | 11.4%
13 | O=C(Nc1cccc(C(=O)O)c1)Nc1ccc2c(c1)OCO2 | -37.6%

assay: IGROV1 cell killing – plate reader, dry powder samples, PAX8 inhibitor project, dose response (AID 743043); conditions: IGROV1 ovarian cancer cell cytotoxicity; series mostly up to 35 µM; activity change, negative = cytotoxicity: at the top concentration;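 note: more negative means fewer viable cells or more cytotoxicity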

Row | SMILES | activity change, negative = cytotoxicity
14 | O=C1CN(S(=O)(=O)Cc2ccccc2)C[C@H]2[C@H](c3ccc(C#Cc4ccc(F)cc4)cc3)[C@H](CO)N12 | 9.7%
15 | C[C@@H]1CN([C@@H](C)CO)C(=O)Cc2cc(NC(=O)Cc3ccccc3)ccc2O[C@H]1CN(C)Cc1ccc(-c2ccccc2)cc1 | 4.33%
16 | C[C@H](CO)N1C[C@H](C)[C@H](CN(C)Cc2ccc3c(c2)OCO3)OCCCC[C@H](C)Oc2ccc(NC(=O)Nc3ccc(C(F)(F)F)cc3)cc2C1=O | -38.9%
17 | O=C(C[C@H]1C[C@@H]2c3cc(NS(=O)(=O)c4ccc(F)cc4)ccc3O[C@@H]2[C@@H](CO)O1)N1CCc2ccccc2C1 | -18%
18 | COc1ccc(S(=O)(=O)N(C)C[C@@H]2OCCCC[C@H](C)Oc3ccc(NS(=O)(=O)c4ccc(Cl)cc4)cc3C(=O)N([C@H](C)CO)C[C@@H]2C)cc1 | -15.6%
19 | COc1ccc(S(=O)(=O)Nc2ccc3c(c2)C(=O)N([C@@H](C)CO)C[C@@H](C)[C@H](CN(C)Cc2ccc(C(F)(F)F)cc2)OCCCC[C@H](C)O3)cc1 | 23.7% [at 16 µM]
20 | COc1ccccc1S(=O)(=O)N(C)C[C@H]1Oc2cc(C#CCC3CCCC3)ccc2S(=O)(=O)N([C@@H](C)CO)C[C@H]1C | 12.7%
21 | COc1ccccc1C#Cc1ccc([C@H]2[C@H](C#N)N(C(=O)C3CCC3)[C@H]2CO)cc1 | -1.14%
22 | COc1ccccc1C#Cc1ccc([C@H]2[C@H](C#N)N(C(=O)C3CC3)[C@H]2CO)cc1 | -65.9%
23 | C[C@@H]1CN([C@@H](C)CO)S(=O)(=O)c2ccc(C#Cc3ccccc3F)cc2O[C@H]1CN(C)C(=O)Cc1ccccc1 | -5.14%
24 | C[C@H]1CCCCO[C@H](CN(C)S(=O)(=O)c2ccccc2)[C@@H](C)CN([C@@H](C)CO)C(=O)c2cc(NS(=O)(=O)c3ccc(Cl)cc3)ccc2O1 | 1.91%
25 | O=C(C[C@@H]1C[C@@H]2c3cc(NS(=O)(=O)c4ccc(F)cc4)ccc3O[C@@H]2[C@@H](CO)O1)NCc1ccc(Oc2ccccc2)cc1 | -6.53%
26 | CCCC#Cc1ccc([C@H]2[C@@H](C#N)N(C(=O)C3CCCCC3)[C@H]2CO)cc1 | -2.71%
27 | COc1ccc(NC(=O)N2CCCCN3[C@H](C2)[C@@H](c2ccc(C#Cc4ccccc4)cc2)[C@@H]3CO)cc1 | 6.63%
28 | N#C[C@H]1[C@H](c2ccc(C#Cc3ccccc3F)cc2)[C@H](CO)N1C(=O)C1CCC1 | -13.2%
29 | COc1ccc(CN(C)C[C@@H]2OCCCC[C@H](C)Oc3ccc(NC(=O)Nc4ccc(C(F)(F)F)cc4)cc3C(=O)N([C@@H](C)CO)C[C@H]2C)cc1 | -30.4%
30 | COc1cccc(C#Cc2ccc([C@H]3[C@@H](CO)N(C(=O)C4CCCCC4)[C@H]3C#N)cc2)c1 | -8.02%
